CASP6 VEID inh: caspase-6 (human) enzyme inhibition | purified caspase-6, Z-VEID-R110 cleavage fluorescence | inhibition, % at 12.5 µM | actives 0.53% (n = 350,000) | AID 686996;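 active = mean inhibition across replicates at least about 35%, with every replicate also reaching that limit, limit read from the data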;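 note: 0% = median of neutral control wells and 100% = no fluorescence left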
NSD2 inh: inhibitors of human histone methyltransferase NSD2; actives 0.54% (n = 310,000); inhibition, % at 12.5 µM; NSD2 peptide methylation, AlphaScreen, 120 min; O96028; in the data active = inhibition above about 50%
Target sequence (O96028 whole entry, looked up): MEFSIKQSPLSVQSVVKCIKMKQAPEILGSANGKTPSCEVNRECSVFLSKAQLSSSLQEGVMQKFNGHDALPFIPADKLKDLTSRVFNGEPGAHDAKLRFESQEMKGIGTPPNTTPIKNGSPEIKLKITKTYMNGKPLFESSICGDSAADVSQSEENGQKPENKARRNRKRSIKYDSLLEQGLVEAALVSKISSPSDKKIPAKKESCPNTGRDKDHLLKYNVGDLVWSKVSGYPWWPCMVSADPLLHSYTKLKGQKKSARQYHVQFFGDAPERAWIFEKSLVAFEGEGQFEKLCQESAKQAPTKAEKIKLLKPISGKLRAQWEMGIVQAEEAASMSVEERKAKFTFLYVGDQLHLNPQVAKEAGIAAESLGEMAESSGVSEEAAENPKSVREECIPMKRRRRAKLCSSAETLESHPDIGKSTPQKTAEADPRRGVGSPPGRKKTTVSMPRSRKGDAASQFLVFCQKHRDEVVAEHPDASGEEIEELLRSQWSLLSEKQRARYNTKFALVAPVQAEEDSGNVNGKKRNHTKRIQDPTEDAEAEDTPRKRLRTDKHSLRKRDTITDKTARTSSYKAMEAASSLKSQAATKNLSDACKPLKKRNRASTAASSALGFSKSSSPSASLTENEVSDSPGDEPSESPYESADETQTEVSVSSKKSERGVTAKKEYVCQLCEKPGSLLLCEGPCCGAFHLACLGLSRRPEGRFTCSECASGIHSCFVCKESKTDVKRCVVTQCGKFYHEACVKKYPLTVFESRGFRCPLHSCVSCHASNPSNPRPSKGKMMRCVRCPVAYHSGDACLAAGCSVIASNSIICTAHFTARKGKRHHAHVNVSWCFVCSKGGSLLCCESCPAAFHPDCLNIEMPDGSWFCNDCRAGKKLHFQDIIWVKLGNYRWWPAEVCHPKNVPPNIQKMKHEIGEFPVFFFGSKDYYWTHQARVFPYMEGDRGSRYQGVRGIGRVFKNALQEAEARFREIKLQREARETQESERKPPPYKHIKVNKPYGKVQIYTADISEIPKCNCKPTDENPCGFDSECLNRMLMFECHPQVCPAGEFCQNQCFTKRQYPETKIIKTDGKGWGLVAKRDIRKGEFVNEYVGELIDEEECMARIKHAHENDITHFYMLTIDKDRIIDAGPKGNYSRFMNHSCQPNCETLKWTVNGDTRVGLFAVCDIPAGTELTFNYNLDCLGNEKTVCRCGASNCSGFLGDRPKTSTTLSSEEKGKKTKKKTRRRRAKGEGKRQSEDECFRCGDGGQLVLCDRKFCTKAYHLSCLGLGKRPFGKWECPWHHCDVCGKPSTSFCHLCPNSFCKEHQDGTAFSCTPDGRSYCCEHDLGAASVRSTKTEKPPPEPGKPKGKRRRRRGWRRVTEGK
Glyco luc inh: blocks N-linked glycosylation in D54 reporter cells. actives 0.23% (n = 360,000). D54 ERlucT glycosylation luciferase reporter, 24 h; percent of 100 nM tunicamycin response. reporter increase, % at 12.5 µM;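 active = mean luciferase reporter signal, scaled so untreated is 0 and the glycosylation-blocking control 100, at or above a set limit in every replicate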;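 note: luciferase carries N-glycosylation sites so blocking glycosylation raises the light; 0% = median of neutral control wells and 100% = median of 100 nM tunicamycin wells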
Keap1 Nrf2 FP: inhibitors of human Keap1-Nrf2 protein-protein interaction. AID 504523. inhibition, % at 9.4 µM. actives 0.15% (n = 340,000). Keap1 Kelch-Nrf2 peptide fluorescence polarization, 1536-well; in the data active = inhibition above about 12%;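 note: human Keap1 Kelch domain with fluorescein labeled Nrf2 9mer peptide probe; 0% = neutral control wells and 100% = peptide positive control; higher means more block of Keap1 binding to Nrf2 peptide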
C-LANA FP: blocks KSHV LANA C-terminal domain binding to DNA; MBP-C-LANA/FAM-LBS DNA binding, fluorescence polarization; inhibition, % at 9 µM; actives 0.078% (n = 340,000);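 active = highest replicate inhibition at or above 60% at 9 µM, even if other replicates fall short; inactive = all replicates below 60% inhibition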;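 note: 0% = neutral control wells and 100% = 4 µM acridine orange control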
HDAC3 inh: inhibitors of human histone deacetylase 3 | O15379 | actives 0.15% (n = 320,000) | recombinant HDAC3, fluorogenic peptide/trypsin coupled, fluorescence | inhibition, % at 8.3 µM; in the data active = inhibition above about 26%, passing the limit was not always enough
Active calls of the source: *. Rows were chosen to be rich in hits. Some 1.1% of all compounds tested hit in one or more screens of this group.

O=C(c1ccc2nc(-c3ccco3)c(-c3ccco3)nc2c1)N1CCN(c2ccccc2)CC1 was read as NSD2 inh 3.5, Glyco luc inh 0.9, Keap1 Nrf2 FP 0.5 and C-LANA FP -2.6.
`Oc1cccc(Nc2ccccc2)c1` gave CASP6 VEID inh -5.0, Glyco luc inh -1.0, Keap1 Nrf2 FP 3.2, C-LANA FP 1.7 and HDAC3 inh -9.7.
Screening C[C@H](CO)N1C[C@H](C)[C@H](CN(C)S(=O)(=O)c2cccs2)OCCCC[C@H](C)Oc2ccc(NC(=O)Nc3ccc4c(c3)OCO4)cc2C1=O returned CASP6 VEID inh -3.1.
O=[N+]([O-])c1cc([N+](=O)[O-])c2cccnc2c1Oc1ccccc1O was read as CASP6 VEID inh 45.4*, NSD2 inh 11.4, Glyco luc inh -5.6, Keap1 Nrf2 FP -1.4, C-LANA FP -0.1 and HDAC3 inh 9.0.
Screening Cc1ccc(NC(=O)CCC(=O)NNC(=O)COc2ccccc2)c(C)c1 returned CASP6 VEID inh 41.0*, Glyco luc inh 3.6, Keap1 Nrf2 FP -0.7, C-LANA FP 1.2 and HDAC3 inh -3.7.
`NC(=O)SCC(=O)Nc1cccc(Cl)c1` gave NSD2 inh 1.5, Glyco luc inh 1.0, Keap1 Nrf2 FP -7.4, C-LANA FP 2.1 and HDAC3 inh 39.1*.
CC1CCCCC1NC(=O)COC(=O)c1ccc([N+](=O)[O-])o1 (stereo unspecified) was read as CASP6 VEID inh 48.1*, Glyco luc inh 0.9, Keap1 Nrf2 FP -0.5 and C-LANA FP -0.5.
`COc1ccc(N2CCN(c3cc(C)c4ccc(O)cc4n3)CC2)cc1` gave CASP6 VEID inh -1.6, Glyco luc inh -0.4, Keap1 Nrf2 FP -3.8, C-LANA FP -0.7 and HDAC3 inh 1.3.
For Cc1ccc(S(=O)(=O)N(C)C[C@@H]2Oc3c(NS(=O)(=O)c4ccccc4)cccc3C(=O)N([C@H](C)CO)C[C@@H]2C)cc1 the results were CASP6 VEID inh 1.4.
`CCNC(=O)[C@@H]1[C@@H](CO)[C@@H]2Cn3c(ccc(-c4ccc(F)cc4)c3=O)[C@@H]2N1CC1CC1` gave CASP6 VEID inh 1.0.
For C[C@H](CO)N1C[C@H](C)[C@@H](CN(C)Cc2ccc3c(c2)OCO3)Oc2ccc(NC(=O)CCCCCC(=O)Nc3ccccc3N)cc2CC1=O the results were CASP6 VEID inh 3.7.
`CCc1ccc(N=C2NC(=O)/C(=C/c3cc(Br)c(OCC(=O)O)c(OC)c3)S2)cc1` gave CASP6 VEID inh 63.8*, NSD2 inh 10.6, Glyco luc inh 2.6, Keap1 Nrf2 FP -2.6, C-LANA FP -0.5 and HDAC3 inh 5.9.
C[C@H]1CN([C@@H](C)CO)C(=O)c2cc(C#CCN(C)C)cnc2O[C@@H]1CN(C)Cc1ccc(-c2ccccc2)cc1 was read as CASP6 VEID inh 0.6.
For C[C@H]1CN([C@@H](C)CO)C(=O)c2cc(NC(=O)Cc3cn(C)c4ccccc34)ccc2O[C@@H]1CN(C)C(=O)Nc1ccc(F)cc1 the results were CASP6 VEID inh -0.2.
`O=C(Nc1ccc(C(F)(F)F)cc1)c1ccc2nc[nH]c2c1` gave CASP6 VEID inh 7.8, NSD2 inh -3.7, Glyco luc inh 1.1, Keap1 Nrf2 FP -5.4, C-LANA FP -0.3 and HDAC3 inh 1.3.
For CN1CC(=O)N2Cc3[nH]c4ccccc4c3C[C@H]2C1=O the results were CASP6 VEID inh 45.3*, NSD2 inh -1.6, Glyco luc inh 2.8, Keap1 Nrf2 FP -3.0, C-LANA FP 4.1 and HDAC3 inh -1.2.
Screening COc1cc(/C=C2\N=C(C)OC2=O)cc(OC)c1OC returned CASP6 VEID inh -4.4, NSD2 inh 4.8, Glyco luc inh 1.3, Keap1 Nrf2 FP -3.1, C-LANA FP -0.3 and HDAC3 inh 36.1*.
N#CC(C#N)=c1ccc2c(c1)N1C3=C(CCCC3)CC3CCCCC31N=2 (stereo unspecified) was read as NSD2 inh 55.1*, Glyco luc inh 2.4, Keap1 Nrf2 FP -4.6, C-LANA FP 1.0 and HDAC3 inh -7.2.
`C#CCOCCOCCOCCNc1nc(N2CCN(C(=O)CCCCCCCCCCNC(=O)[C@H](CCCCN)n3cc(C[C@@H](C)CC)nn3)CC2)nc(N2CCN(C(=O)CCCCCCCCCCNC(=O)[C@H](CCCN=C(N)N)n3cc(C[C@@H](C)CC)nn3)CC2)n1` gave Glyco luc inh -22.7, Keap1 Nrf2 FP -10.3, C-LANA FP -1.0 and HDAC3 inh inconclusive.
Screening Cc1[nH]c(=O)[nH]c1C(=O)CCCCC(=O)OCC(=O)Nc1ccccn1 returned NSD2 inh 142.2*, Glyco luc inh 1.8, Keap1 Nrf2 FP -5.0 and C-LANA FP -1.3.
For NCCc1c(-c2ccccc2)n(-c2ccccc2)c2ccccc12 the results were CASP6 VEID inh -3.4, NSD2 inh 60.5*, Glyco luc inh 5.1, Keap1 Nrf2 FP -0.6 and C-LANA FP -0.1.
`Cc1noc(C)c1NC(=O)Nc1cccc2c1O[C@@H](CN(C)Cc1ccncc1)[C@H](C)CN([C@@H](C)CO)C2=O` gave CASP6 VEID inh -1.3.
`C[C@@H]1CN([C@H](C)CO)C(=O)c2cccc(NC(=O)NC3CCCCC3)c2O[C@@H]1CN(C)Cc1ccc(C(=O)O)cc1` gave CASP6 VEID inh -2.7.
`CC(C)OCCOc1ccc2oc(-c3ccco3)cc(=O)c2c1` gave CASP6 VEID inh 35.0*, NSD2 inh 0.0, Glyco luc inh 1.7, Keap1 Nrf2 FP -0.7, C-LANA FP 0.3 and HDAC3 inh -44.1.
`CC(C)C#Cc1cnc2c(c1)C(=O)N([C@H](C)CO)C[C@H](C)[C@@H](CN(C)C(=O)CC1CC1)O2` gave CASP6 VEID inh -2.2.
Screening CCN(CC)C1CCN(Cc2c(C(=O)N3CCCCCCC3)nc3ccc(Cl)cn23)C1 (stereo unspecified) returned CASP6 VEID inh 64.3*, NSD2 inh 42.0, Glyco luc inh 1.0, Keap1 Nrf2 FP 6.0, C-LANA FP 2.1 and HDAC3 inh 2.9.
`CC(C)CC#Cc1ccc2c(c1)O[C@H](CN(C)C(=O)Nc1ccccc1)[C@@H](C)CN([C@@H](C)CO)S2(=O)=O` gave CASP6 VEID inh 0.2.
CN1CCN(C(=O)c2cc(Cl)cc(Cl)c2)CC1 was read as CASP6 VEID inh 64.7*, NSD2 inh -0.7, Glyco luc inh -0.8, Keap1 Nrf2 FP 2.0, C-LANA FP 5.6 and HDAC3 inh -1.9.
For CCCCN(C(=O)CCC(=O)O)C1CC(=O)N(c2ccc(OCCC)cc2)C1=O (stereo unspecified) the results were NSD2 inh 4.7, Glyco luc inh 0.5, Keap1 Nrf2 FP -3.0, C-LANA FP -0.5 and HDAC3 inh 3.6.
COC(=O)c1cc(=O)n(-c2ccc(F)cc2)c(=Nc2ccc(F)cc2)s1 was read as CASP6 VEID inh -1.2, Glyco luc inh 39.2*, Keap1 Nrf2 FP -0.4, C-LANA FP -2.4 and HDAC3 inh 6.9.
